# Test results from paper PMC5540273 (PLoS ONE, 2017).
# Assays:
# Settings in all cases: concentration: 1 μM, replicates: in singlicate; n = 1
# PAK3 = system: PAK3
# PAK4 = system: PAK4
# PAK6 = system: PAK6
# PAK7 = system: PAK7
# PCTK1 = system: T1, PCTK1
# T1 construct: gene CDK16
# PCTK2 = system: T2, PCTK2
# T2 construct: gene CDK17
# PCTK3 = system: T3, PCTK3
# T3 construct: gene CDK18
# PDGFRA = system: PDGFRA
# PDGFRB = system: PDGFRB
# PDPK1 = system: PDPK1
# 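Further: KINOMEscan kinase panel screen.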
SMILES,%Inh (PAK3) [%],%Inh (PAK4) [%],%Inh (PAK6) [%],%Inh (PAK7) [%],%Inh (PCTK1) [%],%Inh (PCTK2) [%],%Inh (PCTK3) [%],%Inh (PDGFRA) [%],%Inh (PDGFRB) [%],%Inh (PDPK1) [%]
Nc1nccc(-c2c(-c3ccc(F)cc3)ncn2C2CCN(Cc3ccccc3)CC2)n1 [SB-219980],5,0,0,0,3,0,0,22,20,0
COc1ccc2cc(-c3nc(-c4ccccc4C(C)C)[nH]c3-c3ccncc3)ccc2c1 [SB-660566],30,0,0,0,51,0,2,0,7,0
COc1nccc(-c2c(-c3ccc(F)cc3)ncn2CCCN2CCOCC2)n1 [SB-282852],0,0,9,7,6,0,0,17,0,0
Cc1ccc(NC(=O)Nc2ccc(Cl)cc2)cc1-c1ccc(C(=O)Nc2ccncc2)cc1 [GSK1398472],21,0,0,0,5,0,0,10,99.7,0
COc1ccc(-c2coc3ccc(-c4nnc(C)o4)cc23)cc1,0,5,6,5,56,0,11,0,0,33
COc1ccc(CSc2nnc(-c3ccc4c(c3)CCO4)o2)cc1,0,0,0,0,0,5,0,0,0,0
Cc1ccc(NC(=O)c2ccc(Cl)cc2)cc1-c1ccc(C(=O)Nc2ccncc2)cc1 [GSK1398467],19,0,0,65,0,0,0,66,100,0
Cn1cncc1C(=O)NC1CCN(c2ccnc(Nc3ccc(F)cc3)n2)C1 (stereo not drawn) [GSK1379717],0,0,0,0,4,0,16,2,14,0
CC(=O)c1c(C)c2cnc(Nc3ccn(C)n3)nc2n(C2CCCC2)c1=O,0,0,0,0,0,0,100,0,0,0
CCCCc1nn2ncccc2c1-c1ccnc(NC2CC2)n1 [GW684374],0,0,0,0,7,0,15,0,68,0
CCn1c(-c2c(N)noc2C)nc2cnccc21 [SB-737856],3,0,0,0,0,0,44,0,0,2
COC(=O)C(NC(=O)NC1CCN(c2ccnc(Nc3ccc(F)cc3)n2)C1)c1ccccc1 (stereo not drawn) [GSK1379712],0,0,0,2,0,14,24,14,38,0
COC(=O)c1cccc(NC(=O)NC2CCN(c3ccnc(Nc4ccc(OC)cc4)n3)C2)c1 (stereo not drawn) [GSK1379746],0,0,0,0,0,0,0,0,35,0
COc1ccc(Nc2nccc(N3CCC(NC(=O)C(C)c4ccc(Cl)cc4)C3)n2)cc1 (stereo not drawn) [GSK1379735],71,0,0,6,0,10,9,0,34,4
CC(=O)c1cccc(NC(=O)NC2CCN(c3ccnc(Nc4ccc(F)cc4)n3)C2)c1 (stereo not drawn) [GSK1379710],0,0,0,20,8,19,24,10,43,0
Cn1cnc2c(N)ncnc21 [SKF-97623],0,0,0,0,0,0,0,100,0,0
CNc1nc(-c2ccc3c(N)n[nH]c3c2)cc(N2C[C@@H](C(=O)Nc3ccccc3)CC[C@H]2C)n1 [GSK2298859],0,0,2,20,2,0,9,0,10,83
COc1ccc(Nc2nccc(-c3ccc(NC(=O)c4cc5cc(F)ccc5[nH]4)cc3)n2)cc1 [GSK1229496],0,0,0,5,0,0,0,0,47,0
COc1ccc(CSc2nnc(-c3ccc4ncsc4c3)o2)cc1C(F)(F)F,9,0,9,1,0,0,0,0,0,10
COc1ccc(Nc2nccc(N3CCC(NC(=O)c4cc5ccccc5s4)C3)n2)cc1 (stereo not drawn) [GSK1379738],0,0,2,0,15,0,0,0,26,0
FC(F)(F)c1ccccc1-c1cc(-c2c[nH]nc2-c2ccccn2)ccn1 [GW679396],8,0,3,0,0,10,7,0,19,18
